In the library only some 4.2% were active in any assay of this set; here they are far more common.
Sfp PPTase inh: qHTS Assay for Inhibitors of Bacillus subtilis Sfp phosphopantetheinyl transferase (PPTase) | 4'-phosphopantetheinyl transferase ffp (Bacillus subtilis), Q9F4F7 | Biochemical Sfp PPTase activity, qHTS | Potency, µM, actives largely listed as inhibitors | 310,000 compounds, 3.5% hits;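 further: the enzyme is Sfp with the accession as filed and its product quenches rhodamine fluorescence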
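Fluorescence-quenching assay with 15 nM Sfp, 5 uM rhodamine-CoA and 12.5 uM BHQ-2-labelled ybbR peptide in pH 7.6 Hepes/MgCl2 buffer. Enzyme was pre-incubated with compound for 15 min at room temperature. Rate was taken from the 30-min fluorescence change (525/598 nm).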
PLK1 PBD block: qHTS for Inhibitors of PLK1-PDB (polo-like kinase 1 - polo-box domain): Primary Screen | Potency, µM, usual class: inhibitors | Serine/threonine-protein kinase PLK1 (Homo sapiens), P53350 | 360,000 compounds, 2.8% hits | Plk1 PBD binding of FITC phosphopeptide, fluorescence polarization; further: series mostly up to about 57 µM; nearly all actives have a fitted effect of over 65% in size
Target sequence (P53350 whole entry, looked up, the tested form may be a part): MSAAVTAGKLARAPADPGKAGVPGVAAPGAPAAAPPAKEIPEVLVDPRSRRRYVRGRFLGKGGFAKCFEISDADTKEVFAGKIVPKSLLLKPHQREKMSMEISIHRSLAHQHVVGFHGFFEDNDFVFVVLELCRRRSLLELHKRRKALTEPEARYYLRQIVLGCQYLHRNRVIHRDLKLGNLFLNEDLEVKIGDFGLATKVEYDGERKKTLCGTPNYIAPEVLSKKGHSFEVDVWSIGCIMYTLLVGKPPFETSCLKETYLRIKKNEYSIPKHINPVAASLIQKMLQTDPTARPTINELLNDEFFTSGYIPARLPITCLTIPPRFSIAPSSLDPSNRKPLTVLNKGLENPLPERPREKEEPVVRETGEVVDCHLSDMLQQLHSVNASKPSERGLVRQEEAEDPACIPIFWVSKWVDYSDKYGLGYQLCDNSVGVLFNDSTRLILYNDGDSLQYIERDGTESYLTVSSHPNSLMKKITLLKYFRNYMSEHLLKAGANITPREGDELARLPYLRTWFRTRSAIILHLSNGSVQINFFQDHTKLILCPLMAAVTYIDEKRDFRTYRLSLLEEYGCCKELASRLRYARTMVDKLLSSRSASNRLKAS
12-LOX inh: Primary qHTS assay for inhibitors of human arachidonate 12S-lipoxygenase (ALOX12): Round 2; purified 12hLO, xylenol orange hydroperoxide absorbance; Potency, µM (series often up to 108 µM), usual class: inhibitors; 580,000 compounds, 1.1% hits
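Purified human 12hLO (150 nM final) in 25 mM Hepes, 0.01% Triton X-100, pH 7.0 was preincubated 15 min at room temperature with compound. Then 40 uM arachidonic acid was added, 30 min. Hydroperoxide was read by Fe-XO absorbance ratio 573/405 nm.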
VDR inhibitor: Inhibitors of the vitamin D receptor (VDR): qHTS | Vitamin D3 receptor (Homo sapiens), P11473 | VDR-SRC2-3 peptide fluorescence polarization, 2 h | Potency, µM, hits mostly inhibitors | 400,000 compounds, 0.93% hits | AID 504847, 2011
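VDR–SRC2-3 interaction, FP format. Cmpds 23 nl via pintool, brief spin, 2 h ambient incubation.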
Each line names hits and unclear results; the compound was inactive in the other large screens. The call rests on the fitted dose curve; in most records, active means well fitted curve in the direction sought with a large enough effect; inconclusive means small, poorly fitted or top-dose-only effect, or another doubt; inactive means no such curve, though single readings can be large; an effect the other way counts as inactive or inconclusive.

O=C(OCc1nnc(-c2ccccc2)o1)c1ccc([N+](=O)[O-])s1	none (no result: Sfp PPTase inh)
COc1ccc(N2CCN(CC(=O)N3CCC(C)CC3)CC2)cc1	none
Cc1cccc(C(=O)NNS(=O)(=O)c2ccc(F)cc2)c1	none
COc1cc2c(cc1OC)C1N(CC2)C(=O)CCC12C(=O)CCCC2=O (stereo not given)	Sfp PPTase inh inconclusive, VDR inhibitor 71µM (no result: PLK1 PBD block)
Cc1ccsc1C=Nc1ccc(Cc2ccc(N=Cc3sccc3C)cc2)cc1	none (no result: Sfp PPTase inh, PLK1 PBD block, VDR inhibitor)
COc1ccc(C2CC(=O)N3CN(Cc4ccco4)CSC3=C2C#N)cc1 (stereo not given)	Sfp PPTase inh 1.4µM, PLK1 PBD block 27µM, 12-LOX inh inconclusive, VDR inhibitor 28µM
O=c1nc(/C=C/c2cccn2-c2ccc([N+](=O)[O-])cc2)cc(C(F)(F)F)[nH]1	Sfp PPTase inh inconclusive, PLK1 PBD block inconclusive, 12-LOX inh inconclusive
Cc1cc(C)nc(Nc2ccc(N3CCCC3)cc2)n1	Sfp PPTase inh 79.4µM, 12-LOX inh inconclusive
CC1CN(C(=O)CCc2ncc(-c3ccc(Cl)cc3)o2)CCO1 (stereo not given)	none (no result: Sfp PPTase inh, PLK1 PBD block, VDR inhibitor)
CCC(NC(=O)Cc1cccs1)c1ccccc1 (stereo not given)	none
CCOc1ccc(C2=CSC3=NCCN23)cc1Cl	Sfp PPTase inh inconclusive, PLK1 PBD block inconclusive, 12-LOX inh inconclusive, VDR inhibitor 79µM
CCOC(=O)c1nnc(-c2ccccc2)nc1Sc1c(Cl)cccc1Cl	12-LOX inh inconclusive
CCN(CC)CCC=C(c1cccs1)c1cccs1	PLK1 PBD block inconclusive, 12-LOX inh 50.1µM (no result: Sfp PPTase inh)
Cc1ccc(N(CC(=O)N/N=C/c2ccco2)S(=O)(=O)c2ccccc2)cc1	Sfp PPTase inh 31.6µM, 12-LOX inh inconclusive
CC(=O)Nc1ccc(S(=O)(=O)NCC(=O)NNC(=O)c2csc(N3CCOCC3)n2)cc1	PLK1 PBD block 21µM (no result: Sfp PPTase inh)
COc1cccc(C(=O)N(Cc2cccc(F)c2)C2CCS(=O)(=O)C2)c1 (stereo not given)	none (no result: Sfp PPTase inh, PLK1 PBD block)
CCOc1ccc(N=CC2=C(O)CC(c3ccco3)CC2=O)cc1 (stereo not given)	none
COCCN1C=C2C(=O)C(C)(OC(=O)CCC(=O)OC)C(=O)C(Br)=C2C=C1c1ccc(OC)cc1 (stereo not given)	PLK1 PBD block inconclusive, VDR inhibitor 22µM (no result: 12-LOX inh)
O=C(CSc1nc2c(c(=O)n1-c1ccccc1)SCC2)N1CCOCC1	none
CC(Sc1nc(-c2ccccc2)cc(C(F)(F)F)n1)C(=O)Nc1sc2c(c1C#N)CCC2 (stereo not given)	PLK1 PBD block 24µM, 12-LOX inh inconclusive
N#Cc1ccccc1S(=O)(=O)N1CCN(Cc2cccs2)CC1	none (no result: Sfp PPTase inh, VDR inhibitor)
COc1ccc(N2C[C@@]3(O)CC[C@@H](O)[C@@H](OC)[C@@H]3[C@@](C)(O)[C@@H]2CC=C(C)C)cc1	none (no result: Sfp PPTase inh, PLK1 PBD block, VDR inhibitor)
Cc1cnc(CCNC(=O)Nc2ccc3c(c2)OCCO3)n1C1CC1	none (no result: Sfp PPTase inh, PLK1 PBD block, VDR inhibitor)
Cc1ccc2c(c1)c1ccc3c(c1n2C)C(=O)C=CC3=O	Sfp PPTase inh 2.51µM, PLK1 PBD block 18.9µM, 12-LOX inh 1.12µM, VDR inhibitor 50.1µM
CCC(/C=C1\Sc2ccc(OC)cc2N1CCO)=C\c1sc2ccc(OC)cc2[n+]1CCO	Sfp PPTase inh 22.4µM, PLK1 PBD block inconclusive, 12-LOX inh inconclusive, VDR inhibitor 79.4µM
O=C(NCCC(c1ccccc1)c1ccccc1)NNc1ccccn1	12-LOX inh 22µM (no result: Sfp PPTase inh, PLK1 PBD block, VDR inhibitor)
O=C(C1CCCC1)N1CCC2(CC1)CC(N(Cc1ccccc1)C1CC1)CCO2 (stereo not given)	none (no result: Sfp PPTase inh, PLK1 PBD block, VDR inhibitor)
CCOC(=O)c1noc(C)c1C(=O)Nc1cccc(F)c1	none
c1c2c(cc3sc(N4CCOCC4)nc13)OCO2	Sfp PPTase inh 35µM, PLK1 PBD block 27µM, 12-LOX inh inconclusive, VDR inhibitor inconclusive
O=C(CSc1ccc([N+](=O)[O-])cc1)Nc1cccc(S(=O)(=O)N2CCOCC2)c1	PLK1 PBD block inconclusive (no result: Sfp PPTase inh)
Cc1cc(=O)n(CC(=O)Nc2ccc(C(F)(F)F)cc2)c(N2CCc3ccccc3C2)n1	none (no result: Sfp PPTase inh, PLK1 PBD block, VDR inhibitor)
Cc1cc(C(=O)N/N=C/c2ccc(O)c(O)c2O)c(C)n1-c1ccccc1	Sfp PPTase inh 8.9µM, PLK1 PBD block 6.7µM, 12-LOX inh inconclusive
O=C(NCc1ccco1)C1CC(=O)N(c2ccc(O)cc2)C1 (stereo not given)	PLK1 PBD block 3.36µM
Fc1ccccc1-n1[nH]nnc1=S	Sfp PPTase inh 25.1µM, PLK1 PBD block inconclusive, VDR inhibitor 44.7µM
CCOC(=O)/C(=C\c1c[nH]c2ccccc12)NC(C)=O	PLK1 PBD block 21µM, VDR inhibitor inconclusive
COc1ccccc1-n1nnnc1SCC(=O)Nc1ccc(C)c(N)c1	Sfp PPTase inh 79.4µM
CN(CCCN(Cc1ccc(Cl)cc1)c1ccc(Br)cn1)C(=S)NCCCc1cnc[nH]1	none (no result: Sfp PPTase inh, PLK1 PBD block, 12-LOX inh)
CCn1c2ccccc2c2nn(C)c(=N)nc21	none
NC(=O)CNc1n[nH]c(=S)[nH]c1=O	Sfp PPTase inh 79µM
Cc1ccc(OCCCCc2c(C)n[nH]c2C)c(C(C)(C)C)c1	12-LOX inh 35µM (no result: Sfp PPTase inh, PLK1 PBD block, VDR inhibitor)
CN1CCc2c1nc1ccccc1c2N (tested in a mixture with another compound)	none
O=C(NCc1ccc(F)cc1)N1CCc2ccccc2C1	none
O=C(O)CC1Sc2ccccc2NC1=O (stereo not given)	12-LOX inh inconclusive
CCCCOC(=O)COc1cc(O)c2c(=O)cc(-c3ccccc3)oc2c1	none (no result: Sfp PPTase inh, PLK1 PBD block, VDR inhibitor)
CCc1nnc(NC(=O)C2CC(=O)N(CCc3ccc(F)cc3)C2)s1 (stereo not given)	PLK1 PBD block inconclusive, 12-LOX inh inconclusive
CC(=O)Nc1ccc(-c2csc(NC(C)c3ccccc3)n2)cc1 (stereo not given)	Sfp PPTase inh 50µM, 12-LOX inh inconclusive
COc1ccc(C(CCNCc2ccc(N(C)C)cc2)c2ccccc2)cc1 (stereo not given)	12-LOX inh inconclusive
CCOC(=O)N1CCN(CCC(=O)c2ccc(OC)cc2)CC1	VDR inhibitor inconclusive
CCOC(=O)c1c(NC(=O)C(=O)N/N=C/c2ccc(O)c(OC)c2)sc2c1CCCCC2	Sfp PPTase inh inconclusive
O=C(CCC[C@@H]1[C@H]2CCCN3CCC[C@@H](CN1C(=O)c1cc(F)cc(F)c1)[C@@H]23)NCC1CC1	none (no result: Sfp PPTase inh, PLK1 PBD block, VDR inhibitor)
CC(c1ccccc1)C1CC(=O)N(Cc2ccco2)C1=O (stereo not given)	Sfp PPTase inh 22.4µM
C=CCn1c(SCc2ccccc2)nc2scc(-c3ccc(C)o3)c2c1=O	Sfp PPTase inh 28.2µM
O=C(O)/C=C/c1ccc2noc(-c3ccccc3)c2c1	Sfp PPTase inh 50µM
Cc1nnc(SCc2ccc(Cl)c(Cl)c2)s1	none
O=C(OCc1ccccc1)c1ccc(-c2nnn(Cc3ccccc3F)n2)cc1	none (no result: Sfp PPTase inh, PLK1 PBD block)
CCCCCCCCCCCNC(=O)c1ccoc1C	PLK1 PBD block inconclusive, 12-LOX inh inconclusive, VDR inhibitor 79µM
Clc1ccc(CO/N=C2\CCCc3nonc32)cc1	PLK1 PBD block 21.2µM, VDR inhibitor inconclusive
CCc1ccc(CN(C)C(=O)c2cc(COc3c(F)cccc3F)on2)cc1	PLK1 PBD block 18.9µM
Cc1ccc(/C=N/n2c(-c3ccncc3)n[nH]c2=S)s1	Sfp PPTase inh 63µM, 12-LOX inh inconclusive
CN(Cc1c(O)ccc2c1oc(=O)c1ccccc12)C1CCCCC1	Sfp PPTase inh inconclusive, 12-LOX inh 0.891µM
Cc1ccc(NC(=O)C(Cc2ccccc2)NS(=O)(=O)c2ccc3c(c2)oc(=O)n3C)cc1F (stereo not given)	none (no result: Sfp PPTase inh, PLK1 PBD block)
CC(=O)OC1C(=O)[C@@]2(C)C(O)CC3OC[C@]3(OC(C)=O)C2C(OC(=O)c2ccccc2)[C@]2(O)CC(OC(=O)C(O)C(NC(=O)c3ccccc3)c3ccccc3)C(C)=C1C2(C)C (stereo not given in full)	none (no result: PLK1 PBD block, 12-LOX inh)
Cc1ccc(C(=O)Cn2cnc3ccccc3c2=O)cc1	PLK1 PBD block 30µM
COc1ccc(S(=O)(=O)CC(=O)c2cc3cccc(C)c3oc2=O)cc1	PLK1 PBD block 26.7µM (no result: 12-LOX inh)
COCCOc1cc(NC(=O)c2ccccc2)c(Cl)cc1Cl	none
Cc1cccc(C(=O)N(Cc2ccc(C)o2)C2CCS(=O)(=O)C2)c1 (stereo not given)	none

Screening data from PubChem BioAssay.
